TGFb SMAD3 inh: qHTS for Inhibitors of TGF-b; HepG2 CAGA-GFP TGF-b/SMAD3 reporter, GFP fluorescence, 18 h; TGF-beta stimulated, 500 pg/mL final; Potency, µM (doses to about 46.1 µM), actives largely listed as inhibitors; 1.2% of 410,000 active; AID 588855, 2011; also: nearly all actives have a fitted effect of over 65% in size
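Inhibition of TGF-beta-driven CAGA-GFP reporter expression in HEPG2 cells is measured by cellular GFP fluorescence after 18 h stimulation with 500 pg/mL recombinant TGF-beta in 1% FBS medium at 37 degrees C.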
HepG2 viability: qHTS for Inhibitors of TGF-b: Cytotox Counterscreen; 0.76% of 410,000 active; AID 588856, 2011; Potency, µM (top dose mostly 46.1 µM), usual class: cytotoxic; HepG2 CAGA-GFP viability, ATP luminescence, 18 h
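CellTiter-Glo luminescence gave cytotoxicity after 18 hours at 37 degrees C. The cells were HepG2 CAGA-GFP in 1% FBS DMEM, stimulated with 500 pg/mL TGF-beta after compound addition. %Activity was normalised to no-cell wells (complete cell-killing) and DMSO (no toxicity), and curves were fitted and classified.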
TDP1 cell noCPT: qHTS for Inhibitors of human tyrosyl-DNA phosphodiesterase 1 (TDP1): qHTS in cells in absence of CPT | DT40 Tdp1-/- hTDP1 cells, no CPT, ATP luminescence, 48 h | Potency, µM (titrated, usually from 46.2 µM), actives largely listed as inhibitors | 15% of 420,000 active | AID 686978, 2013; also: nearly all actives have a fitted effect of over 55% in size
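Luminescent ATP content (CellTiter-Glo) served as the growth readout. Knockout chicken DT40 cells expressing human TDP1 were exposed to compounds without camptothecin for a minimum 48 hr at 37 °C.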
HT1080 IDH1KD tx: qHTS for induction of synthetic lethality in tumor cells producing 2HG: qHTS for the HT-1080-IDH1KD cell line. HT-1080 IDH1 knockdown viability, ATP luminescence, 48 h. Potency, µM (series often up to 46.1 µM), hits mostly cytotoxic. 2% of 360,000 active. AID 686971, 2013
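Knockdown cells (IDH1KD HT-1080) received compounds 2 h after plating at 750 cells/well and were kept 48 h at 37 °C in 5% FBS RPMI. A CellTiter-Glo luminescence read gave % activity for curve fitting.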
HT1080-NT tox: qHTS for induction of synthetic lethality in tumor cells producing 2HG: qHTS for the HT-1080-NT fibrosarcoma cell line; HT-1080-NT fibrosarcoma viability, CellTiter-Glo ATP luminescence, 48 h; Potency, µM (titrated, usually from 46.1 µM), hits mostly cytotoxic; 1.6% of 360,000 active;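 also: NT is the 2HG producing partner of a matched IDH1 knockdown line; nearly all actives have a fitted effect of over 55% in size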
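Viability by CellTiter-Glo luminescence after 48 h compound exposure at 37C of HT-1080-NT cells (750/well, RPMI, 5% FBS). % activity scaled between DMSO wells and medium-only wells, then curve-fitted and categorized by curve class.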
DT40 TDP1 CPT: qHTS for Inhibitors of human tyrosyl-DNA phosphodiesterase 1 (TDP1): qHTS in cells in presence of CPT; chicken DT40 Tdp1-/-;hTDP1 cells + 20 nM CPT, ATP luminescence, 48 h; Potency, µM (top dose mostly 46.2 µM), most hits filed as inhibitors; 12% of 420,000 active; also: nearly all actives have a fitted effect of over 55% in size
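Chicken DT40 Tdp1-/- cells complemented with human TDP1, 400 cells/well, exposed to compounds plus 20 nM camptothecin for at least 48 h at 37 C; viability read as ATP content by CellTiter-Glo luminescence.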
Numbers stand for hits; – = inactive; ? = inconclusive; · = no result shown; ! = a repeat was not active; [ ] = remark or other dose. The list is not random: actives were taken first. Their share in the collection is about 17%. Calls follow the shape of the dose curve; as a rule, active = well fitted curve in the direction sought with a large enough effect; inconclusive = small, poorly fitted or top-dose-only effect, or another doubt; inactive = no such curve, though single readings can be large; an effect the other way counts as inactive or inconclusive.

SMILES	TGFb SMAD3 inh	HepG2 viability	TDP1 cell noCPT	HT1080 IDH1KD tx	HT1080-NT tox	DT40 TDP1 CPT
CCOC(=O)Nc1ccc2nc3n(c(=O)c2c1)CCCCC3	–	–	–	–	–	?
Fc1cnc(N2CCc3ccccc32)nc1N1CCc2ccccc21	–	–	?	–	–	?
COc1cc(OC)cc(C(=O)Nc2ccc3c(c2)N(C2CCCC2)C(=O)c2ccccc2S3)c1	–	–	?	·	·	–
CN1CCN(c2nc3cc(C(F)(F)F)ccc3n3cccc23)CC1	–	–	21µM	23µM	?	?
COc1ccccc1NC(=O)CN1CCC(n2c(C)nc3cc(F)ccc32)CC1	–	–	23µM	–	–	?
Cc1ccc(S(=O)(=O)N2CCCC(c3nnc4n3-c3ccccc3SC4)C2)cc1 (stereo not drawn)	–	–	15µM	–	–	?
O=C1C=CC2=C3c4cc(O)c(O)cc4CC3(O)COC2=C1O (stereo not drawn)	–	–	?	–	–	16µM!
CCOC(=O)N1CCC(NC(=O)c2cc(C(=O)Nc3ccc(F)cc3F)ccc2CO)CC1	–	–	–	–	?	–
Cn1cccc1/C=N/n1c(-c2ccco2)n[nH]c1=S	–	–	–	–	–	–
COc1cc(NC(=O)CCS(=O)(=O)c2ccc(Br)cc2)cc(OC)c1	–	–	?	·	·	–
Cc1c(CC(=O)O)c(=O)oc2c(C)c3occ(-c4ccc(Br)cc4)c3cc12	–	–	16µM	–	–	–
Cc1nnc(NC(=O)c2ccc(S(=O)(=O)N3CC(C)CC(C)C3)cc2)o1 (stereo not drawn)	–	–	16µM	–	–	?
COc1ccc(OC)c(-c2cc(C(=O)Nc3c(C)nn(Cc4ccc(C)cc4)c3C)no2)c1	–	–	18.4µM	·	·	20.6µM
Oc1ccccc1C=NCCN1CCN(CCN=Cc2ccccc2O)C1c1ccccc1O (stereo not drawn)	–	–	?	–	–	?
O=C(Nc1ccc(-n2nncc2-c2ccccc2)cc1)c1cccc(F)c1	–	–	?	·	·	?
CCOC(=O)C(NC(=O)Nc1ccc(C(N)=O)cc1)(c1ccccc1)C(F)(F)F (stereo not drawn)	–	–	–	–	–	–
COc1ccc(CCNC(=O)c2ccc3c(c2)N(Cc2ccc(C)cc2)CCS3)cc1OC	–	–	16.4µM	–	–	18.4µM
O=c1oc(-c2ccccc2)cc(Cl)c1Cl	11µM	–	1.8µM	9.2µM	16µM	1.6µM
CCOC(=O)N1CCN(C(=O)c2cc(COc3cccc(C(C)=O)c3)on2)CC1	–	–	?	–	–	?
O=C(Nc1nc(-c2ccc(Cl)s2)cs1)c1ccco1	?	–	?	–	–	?
COc1cccc(N2CCN(C(=O)CCCn3c(=O)[nH]c4ccc(Br)cc4c3=O)CC2)c1	?	–	6.5µM	·	·	21µM
CCCCNc1c(-c2ccc(OC)c(SC(C)CC)c2)nc2cc(C)ccn12 (stereo not drawn)	11.2µM	11.2µM	14.6µM	23.1µM	20.6µM	16.4µM
CC1CCc2c(sc3nc(SCC(=O)NCc4ccco4)nc(N)c23)C1 (stereo not drawn)	–	–	13µM	?	?	18µM
Cc1ccccc1S(=O)(=O)Cc1ccc(C(=O)N2CCN(c3cccc(Cl)c3)CC2)o1	–	–	4.6µM	·	·	4.1µM
CCO[C@@H]1OC(C(=O)N2CCN(Cc3ccc4c(c3)OCO4)CC2)=C[C@H](C2CCCCC2)[C@H]1CCCO	?	–	?	–	–	21µM
SMILES	TGFb SMAD3 inh	HepG2 viability	TDP1 cell noCPT	HT1080 IDH1KD tx	HT1080-NT tox	DT40 TDP1 CPT
CS(=O)(=O)N1CCCCC1c1cc(C(=O)Nc2ccc3c(c2)OCO3)no1 (stereo not drawn)	–	–	–	–	–	–
COc1ccc(/C=N/NC(=O)c2cnccn2)c(OC)c1OC	–	–	–	–	–	–
COc1ccc(CCNC(=O)Cc2c(C)c3c(cc(C)c4c(C)coc43)oc2=O)cc1OC	–	–	21µM	·	·	18µM
Cc1nc(SCc2cc(=O)c3cccc(F)c3[nH]2)n[nH]1	–	–	–	·	·	–
Cc1ccc(S(=O)(=O)N2CCN(C(=O)COC(=O)CSc3ccccc3)CC2)c(C)c1	–	–	–	–	–	–
CCS(=O)(=O)N1CCc2cc(C(=O)NCc3ccccc3OC)ccc21	–	–	?	·	·	–
Cc1ccc(C(=O)N2C(CC(=O)Nc3ccc(Cl)cc3)C(=O)NC3CCCCC32)cc1 (stereo not drawn)	–	–	?	5.17µM	5.8µM	16.4µM
O=C(NCCCn1ccnc1)c1ccccc1Cl	–	–	–	–	–	–
COc1cccc2ccc(CC(O)(c3ccccc3)c3ccccc3)nc12	–	–	25.9µM	–	–	?
CCOCc1c(C(=O)OCC(=O)NCc2ccc(F)cc2)oc2ccccc12	–	–	–	–	–	–
COc1cc(C=O)ccc1OCCOCCOc1ccc(Cl)cc1Cl	–	–	14.6µM	–	–	?
O=C(Nc1ccc(Cl)c(C(F)(F)F)c1)c1ccco1	?	–	?	–	–	–
CCc1ccc(S(=O)(=O)NCc2nc3cccnc3n2Cc2ccccc2Cl)cc1	?	–	14.6µM	·	·	?
OC1CCN(c2c3c(nc4cc(-c5ccc(F)cc5)nn24)CCC3)CC1	–	–	?	–	–	16µM
COc1ccc(S(=O)(=O)N(CCc2ccccc2)CC(=O)Nc2cc(C)ccc2C)cc1	?	–	21µM	·	·	18µM
Cc1ccc(-n2[nH]c(C)c(C=Nc3ccc(S(=O)(=O)Nc4nccs4)cc3)c2=O)cc1C	–	–	18µM	?	?	8.2µM
N#C/C(C(N)=O)=C1/SC=C(c2ccccc2)N1c1ccccc1	–	–	18µM	?	–	?
Cc1ccc(C(C)C)c(OCC(=O)Nc2cc(-c3nc4ccccc4[nH]3)ccc2C)c1	·	–	3.7µM	·	·	4.6µM
O=C(NC1CCCC1)C(c1cccs1)N(Cc1ccco1)C(=O)Cn1nnc(-c2cccs2)n1 (stereo not drawn)	–	–	?	–	–	21µM
COc1cccc(C(C)(O)c2nc(-c3csc4ccccc34)cs2)c1 (stereo not drawn)	17.8µM	–	–	?	20.6µM	?
O=S(=O)(c1ccccc1)N1c2cc(Cl)ccc2Oc2nc3ccccc3nc21	–	–	10µM	–	–	?
Cc1cccn2c(=O)nc(SCC(=O)NCc3ccc4c(c3)OCO4)nc12	–	–	–	–	–	–
